{
  "source": "ChEMBL document CHEMBL3988442",
  "about": "“University of Dundee, Small-Polar-MMV Screening Library” (2021)",
  "note": "About 13,000 (27%) of roughly 48,000 compounds showed an effect of 50% or more. The list shows a part of the results.",
  "data": [
    {"system": "Wolbachia pipientis", "test": "Anti-Wolbachia Cell-Based Screen", "format": "functional", "set-up": "scale not given: in the data most compounds retested in dose-response had high values", "conditions": "5 µM", "units": {"Percent Effect": "%"}, "values": [
      {"smiles": "O=C(NCCN1CCc2ccccc21)c1cc(-c2ccc(O)cc2)n[nH]1", "Percent Effect": -2.452},
      {"smiles": "C[C@@H]1CN(C(=O)c2ccncc2)CC[C@@]1(O)C1CCOCC1", "Percent Effect": -11.61},
      {"smiles": "CCC(C)(CO)NC(=O)Nc1cc2c(cc1SC)OCCO2", "note": "(stereo unspecified)", "Percent Effect": -5.152},
      {"smiles": "CSCC(C)NCc1ccc2[nH]c(C)c(C)c2c1", "note": "(stereo unspecified)", "Percent Effect": 7.257},
      {"smiles": "Cc1cc(C)c2c(N(C)CC3CCOC3)ncnc2n1", "note": "(stereo unspecified)", "Percent Effect": 14.02},
      {"smiles": "Cc1nc(CNC(C(=O)N2CCOCC2)C(C)C)oc1C", "note": "(stereo unspecified)", "Percent Effect": -5.352},
      {"smiles": "O=C(Cn1cccn1)N1CCC(Cn2cc(-c3ccsc3)nn2)CC1", "Percent Effect": 4.923},
      {"smiles": "CN1[C@H]2CC[C@@H]1CN(C(=O)c1nnc3n1CCCC3)CC2", "Percent Effect": 1.056},
      {"smiles": "CCNc1cc2c(nn1)CCN(C(=O)c1c(C)noc1C)C2", "Percent Effect": 134.6},
      {"smiles": "CCOc1ccc(NC(=O)Nc2cnc(N3CCOCC3)nc2)cc1", "Percent Effect": 2.27},
      {"smiles": "Cc1nc(N(C)C)nc(NCCc2c[nH]cn2)c1C", "Percent Effect": 92.29},
      {"smiles": "CNS(=O)(=O)CCCNC(C)(C)c1nc(C)cs1", "Percent Effect": 1.727},
      {"smiles": "Cc1ccc(C(C(=O)N2CC(c3ccccn3)C2)N(C)C)cc1", "note": "(stereo unspecified)", "Percent Effect": 13.16},
      {"smiles": "CNC(=O)C(C)(C)CNC(=O)Nc1ccc(C)cn1", "Percent Effect": -9.639},
      {"smiles": "COc1ccc(CNC(=O)C2(C#N)CCCC2)cc1", "Percent Effect": -22.34},
      {"smiles": "CS(=O)(=O)NC1CCN(C(=O)c2[nH]c3ccc(Cl)cc3c2Cl)CC1", "Percent Effect": 24.08},
      {"smiles": "COc1cc2c(c(OC)c1OC)CCN(CCn1nc(C)cc1C)CC2", "Percent Effect": 72.3},
      {"smiles": "CCCOCC1CCN(C(=O)Cn2cccc(OC)c2=O)C1", "note": "(stereo unspecified)", "Percent Effect": -15.28},
      {"smiles": "O=c1c(CN2CCOCC2)coc2ccc(Cl)cc12", "Percent Effect": 14.49},
      {"smiles": "COc1ccc(CNc2nnc(CC(C)(C)C)o2)cc1C#N", "Percent Effect": -29.2},
      {"smiles": "CC(NC(N)=O)C(=O)N1CCCN(Cc2nccn2C(C)C)CC1", "note": "(stereo unspecified)", "Percent Effect": -6.463},
      {"smiles": "CN(C)CCOCC1CN(C(=O)c2cccnc2)Cc2ccnn2C1", "note": "(stereo unspecified)", "Percent Effect": -7.083},
      {"smiles": "Cc1nnc(CN(C)Cc2nc3c(s2)CCCC3)o1", "Percent Effect": -39.73},
      {"smiles": "OC(CN(Cc1ccccc1)Cc1cscn1)c1ccco1", "note": "(stereo unspecified)", "Percent Effect": 18.92},
      {"smiles": "C[C@@H]1CN(C(=O)c2ccc[nH]2)C[C@]12CCN(CCN1CCCC1)C2=O.O=C(O)C(F)(F)F", "Percent Effect": 108.3},
      {"smiles": "CCOc1ccc(Cl)cc1C(C(=O)O)N1CCOCC1", "note": "(stereo unspecified)", "Percent Effect": -18.5},
      {"smiles": "CC(CNC(=O)c1ccc(=O)[nH]n1)N1CCc2ccccc21", "note": "(stereo unspecified)", "Percent Effect": 114.6},
      {"smiles": "CS(=O)(=O)c1cccc(C(N)c2ccc(F)c(F)c2)c1.Cl", "note": "(stereo unspecified)", "Percent Effect": -2.394},
      {"smiles": "Cl.O=C(CCc1cccc(C2CCNCC2)n1)N1CCCCC1", "Percent Effect": 116.4},
      {"smiles": "Cc1cnn(CCNC(C)C(=O)Nc2ccc(Cl)cn2)c1", "note": "(stereo unspecified)", "Percent Effect": -21.66},
      {"smiles": "Cc1csc(C(=O)N2CCCC(c3[nH]ncc3S(C)(=O)=O)C2)c1", "note": "(stereo unspecified)", "Percent Effect": 97.17},
      {"smiles": "CCS(=O)(=O)N1CCc2onc(COc3ccccn3)c2C1.O=C(O)C(F)(F)F", "Percent Effect": -3.121},
      {"smiles": "CCCn1nnnc1CN(c1ccc(N2CCOCC2)cc1)C(C)C", "Percent Effect": -9.048},
      {"smiles": "Cc1occc1C(=O)N1CCC2(CC1)CN(Cc1nccs1)CCO2.O=C(O)C(F)(F)F", "Percent Effect": -1.97},
      {"smiles": "CN1CCN(C(=O)C2CCCc3[nH]ncc32)CC1", "note": "(stereo unspecified)", "Percent Effect": -8.316},
      {"smiles": "O=C(CN1CCCCC1Cn1cncn1)NCCc1ccc(F)cc1", "note": "(stereo unspecified)", "Percent Effect": -1.768},
      {"smiles": "CCc1noc(C(C)N2CCC(C(=O)Nc3cnn(CC)c3)CC2)n1", "note": "(stereo unspecified)", "Percent Effect": 11.99},
      {"smiles": "Nc1cc2c(nn1)CCN(C(=O)Cc1ccc3c(c1)CCCC3)C2", "Percent Effect": -1.547},
      {"smiles": "CC(C)(C)c1n[nH]c(C2CN(C(=O)c3cc(C4CC4)[nH]n3)CCO2)n1", "note": "(stereo unspecified)", "Percent Effect": 116},
      {"smiles": "COc1ccc(C(=O)C2CCCN(c3cc(N)ncn3)C2)c(C)c1", "note": "(stereo unspecified)", "Percent Effect": -12.01},
      {"smiles": "COCCO[C@H]1CCN(c2ccc(C)nn2)[C@H]1Cc1cnn(C)c1", "Percent Effect": 102.2},
      {"smiles": "CC(C)CNC(=O)[C@H]1CCS(=O)(=O)[C@@H]2CN(Cc3cccc(Cl)c3)C[C@H]12.O=C(O)C(F)(F)F", "Percent Effect": 11.74},
      {"smiles": "CCc1ccc(CN2CCN(C)C3(CCC(=O)N(CC4CC4)CC3)C2)o1", "note": "(stereo unspecified)", "Percent Effect": 1.557},
      {"smiles": "CCCc1nc(C(=O)N(C)Cc2cnn(-c3cccc(OC)c3)c2)cs1", "Percent Effect": -14.16},
      {"smiles": "O=C([C@H]1COC[C@H]2CN(Cc3ccco3)C[C@H]21)N1CCCO1", "Percent Effect": -9.766},
      {"smiles": "Cc1cccc(CNc2cncc(-n3cccn3)n2)c1", "Percent Effect": 4.61},
      {"smiles": "CCc1nc(CNCC2CCCN2c2cccnn2)no1", "note": "(stereo unspecified)", "Percent Effect": 94.84},
      {"smiles": "COc1cccc(N2CCC(CNC(=O)NCc3ccco3)C2)c1", "note": "(stereo unspecified)", "Percent Effect": 2.217},
      {"smiles": "Cc1cc(Cc2cccc(C(F)(F)F)c2)cc(C2CCCNC2)n1", "note": "(stereo unspecified)", "Percent Effect": 97.1},
      {"smiles": "CC(C)CS(=O)(=O)N1CCC2(CC1)CCn1c(-c3cnn(C)c3)cnc12", "Percent Effect": 2.953},
      {"smiles": "Clc1cccc2c1CCN(Cc1nc(CC3CC3)no1)C2", "Percent Effect": -15.7},
      {"smiles": "COCC(=O)N1CCCC(c2nc(N(C)C)ncc2-c2ccccc2)C1", "note": "(stereo unspecified)", "Percent Effect": 96.39},
      {"smiles": "CCn1c(SCC(N)=O)nnc1-c1csc2c1CCCC2", "Percent Effect": 115.1},
      {"smiles": "CCOCc1ncn2c1CN(S(=O)(=O)c1ccc(OC)cc1)CC2", "Percent Effect": 3.877},
      {"smiles": "Cc1nccc(CNC(=O)NCC(C)Oc2ccccc2F)n1", "note": "(stereo unspecified)", "Percent Effect": -7.985},
      {"smiles": "Cc1nn(C)c(N2CCOCC2)c1CNCc1ccc(N(C)C)nc1", "Percent Effect": 80.75},
      {"smiles": "COc1cccc(CCCn2cnnc2[S+](C)[O-])c1", "note": "(stereo unspecified)", "Percent Effect": 5.279},
      {"smiles": "O=C(NCc1nncn1C1CC1)C1(c2cccc(F)c2)CCOCC1", "Percent Effect": 0.3927},
      {"smiles": "CC(C1CC1)n1nccc1NC(=O)CN(C)C(=O)OC(C)(C)C", "note": "(stereo unspecified)", "Percent Effect": 1.565},
      {"smiles": "CCCc1nc(C(=O)N2CCn3nc(C(=O)OC)cc3C2)cs1", "Percent Effect": 111.4},
      {"smiles": "CC(C)c1nnc2sc(CC3CCS(=O)(=O)CC3)nn12", "Percent Effect": -25.36},
      {"smiles": "O=C(Nc1ccc2c(c1)OC1(CCCC1)O2)c1ccc(=O)[nH]n1", "Percent Effect": -12.04},
      {"smiles": "CCOc1ccc(C(=O)NC2CC2)cc1C", "Percent Effect": -6.669},
      {"smiles": "Cl.Fc1cccc(F)c1Cn1c(C2CCCNC2)cc2cccnc21", "note": "(stereo unspecified)", "Percent Effect": 125.8},
      {"smiles": "c1cnn(CC2CN(c3ncnc4ccsc34)CCO2)c1", "note": "(stereo unspecified)", "Percent Effect": -13.22},
      {"smiles": "Cc1ccc(-c2cc(-c3nc(CN4CCN(C)CC4)no3)[nH]n2)s1", "Percent Effect": -11.14}
    ]}
  ]
}
